From PubChem BioAssay AID2315 (National Center for Advancing Translational Sciences (NCATS), 2010)
The campaign covered roughly 290,000 compounds. About 27,000 (9.3%) were called active. The list comes from a sample in which actives are over-represented; it also holds similar structures and randomly drawn compounds. A number with no mark means an inactive call. Rule as the data show it: active = inhibition mostly above about 28% (no sharp cut-off); inactive = mostly below about 43%.

Assay: A qHTS for Small Molecule Inhibitors of Shiga Toxin; also: 0% is about no effect
Conditions: Vero cells, Shiga toxin protein synthesis inhibition reporter; at 38.7 µM, stronger effect = higher value
`Cc1ccc2c(c1)N(CC(=O)N1CCC(O)CC1)C(=O)CO2` showed an inhibition of 1.8%.
`S=C(NN=C1CCN(Cc2ccccc2)CC1)NC1CCCCC1` gave an inhibition of 9.13%.
Work on `CCOc1cc(/C=C2/C(=N)N3OC(C)=CC3=NC2=O)ccc1OC` yielded an inhibition of -19.9%.
`Nc1nc(NC(=O)/C=C/c2ccccc2)nn1-c1ccccc1` gave an inhibition of 27%.
`CCn1c(SCC(=O)Nc2nccs2)nnc1-c1ccco1` showed an inhibition of -6.37%.
For `O=C(COc1ccccc1)Nc1ccc(C(=O)N2CCCC2)cc1`, the inhibition was 9.15%.
Molecule `O=[N+]([O-])c1cc(C(F)(F)F)ccc1NN=C1CCCC1` has an inhibition of 9.47%.
In the case of `NS(=O)(=O)c1ccccc1NC(=O)c1c(O)c2ccccc2[nH]c1=O`, the inhibition is reported as 86% (active).
For `O=C(N/N=C1\CCSC1)c1cc(Cl)ccc1O`, the inhibition was 35.8% (active).
With `CC(C)Oc1ccc(/C=C(\NC(=O)/C=C/c2ccco2)C(=O)NCCc2nc3ccccc3[nH]2)cc1` the inhibition was 14.2%.
Molecule `Cc1ccccc1N1CCN(S(=O)(=O)c2ccc3ccccc3c2)CC1` has an inhibition of -3.59%.
For `O=C(Oc1cccc(C(=S)N2CCOCC2)c1)c1cccc(Cl)c1`, the inhibition was -28.3%.
`CC(C)(C)NC(=O)NC(=O)COC(=O)Cc1ccc(Cl)cc1Cl` showed an inhibition of 16.6%.
For `Cc1nn(CC(=O)N2CCCCC2)c(=O)c2nn(-c3ccccc3)c(C)c12`, the inhibition was -2.2%.
With `Cc1ccc(-c2noc(C3CCCN(C(=O)c4cccc(Cl)c4)C3)n2)o1` (stereo unspecified) the inhibition was 69.1% (active).
With `CCc1ccccc1NC(=O)c1ccc2c(c1)CCN2S(C)(=O)=O` the inhibition was 21.4%.
With `Cc1cccc(C(=O)NC(=S)N(C)C2CCCCC2)c1` the inhibition was 117% (active).
For `Cc1cccc(C)c1NC(=O)COC(=O)c1ccccc1O`, the inhibition was -4.8%.
With `Cc1nc2ccc(NC(=S)N3CCC(C)CC3)cc2nc1C` the inhibition was 33.9% (active).
With `Cc1ccccc1Nc1c([N+](=O)[O-])ccc2nonc12` the inhibition was -12%.
Molecule `Cc1cc(OCC(=O)N2CCN(c3ncccn3)CC2)ccc1Cl` has an inhibition of -7.52%.
With `CCSc1nsc(NC(=O)Nc2cccc(C(C)=O)c2)n1` the inhibition was 41.5% (active).
Molecule `COC(=O)c1cccc([N+](=O)[O-])c1CS(=O)(=O)c1ccc(C)cc1` has an inhibition of -10.2%.
Molecule `O=C(CCN1C(=O)c2ccccc2C1=O)NCCCn1ccnc1` has an inhibition of -4.06%.
`O=C(Cc1cccs1)Nc1cccc(-c2nc3ccccc3[nH]2)c1` showed an inhibition of 3.19%.
For `COc1ccc(NC(=O)CC(NC(C)c2ccccc2)C(=O)O)cc1` (stereo unspecified), the inhibition was -9.37%.
